Laboratory results as given in PubChem BioAssay (NCI).
This is part of a sample that, as a whole, favours compounds with a hit. Of some 79,000 tested, about 15% had one in any assay. Values without a mark were called inactive. Active and inactive are the calls of the source. No stated cut-off is given here; in the data, active means growth inhibition above about 70%; inactive means the rest.

Experiments:
[1] = NCI Yeast Anticancer Drug Screen. Data for the rad50 strain (AID 155);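 further: 0% = growth of vehicle-only cultures of the same strain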; settings: S. cerevisiae rad50 strain growth inhibition, active compounds read high
In short: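 Vehicle-treated cultures provide the reference for the growth inhibition reported for compound-exposed, repair-deficient yeast.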

[2] = NCI Yeast Anticancer Drug Screen. Data for the mec2-1 strain (AID 157); settings: S. cerevisiae mec2-1 strain, active compounds read high
In short: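 Compounds were applied to mec2-1 yeast cells. Their growth was then compared with that of vehicle-treated cultures to give growth inhibition.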

[3] = NCI Yeast Anticancer Drug Screen. Data for the sgs1 mgt1 strain (AID 161);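 further: 0% = growth of cultures given vehicle only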; settings: S. cerevisiae sgs1 mgt1 strain, active compounds read high
In short: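 Percent growth inhibition was derived by comparing compound-exposed mutant yeast with vehicle-exposed cultures. The strain carries alterations in DNA damage repair.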

[4] = NCI Yeast Anticancer Drug Screen. Data for the cln2 rad14 strain (AID 165);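 further: 0% = growth equal to vehicle treated cultures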; settings: S. cerevisiae cln2 rad14 strain, active compounds read high
In short: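 Strain: cln2 rad14 yeast, altered in cell cycle control and DNA damage repair. Read-out: growth inhibition vs vehicle.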

[5] = NCI Yeast Anticancer Drug Screen. Data for the bub3 strain (AID 167); settings: S. cerevisiae bub3 mutant strain, active compounds read high
In short: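 Mutant yeast screening strain plus compound; vehicle-treated cultures serve as the 0% inhibition reference.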

[6] = NCI Yeast Anticancer Drug Screen. Data for the mlh1 rad18 strain (AID 175); settings: S. cerevisiae mlh1 rad18 strain growth inhibition, active compounds read high
In short: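 A repair-deficient yeast strain is exposed to test compound, and growth is scored relative to vehicle-treated controls.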

[7] = at 5.0 µM (retest, dose inferred, filed as 0.5)
[8] = at 50.0 µM (retest, dose inferred, filed as 5.0)

SMILES | growth inhibition [1, 7] [%] | growth inhibition [1, 8] | growth inhibition ([1]; at 50.0 µM) | growth inhibition [2, 7] [%] | growth inhibition [2, 8] | growth inhibition ([2]; at 50.0 µM) | growth inhibition [3, 7] [%] | growth inhibition [3, 8] | growth inhibition ([3]; at 50.0 µM) | growth inhibition [4, 7] [%] | growth inhibition [4, 8] | growth inhibition ([4]; at 50.0 µM) | growth inhibition [5, 7] [%] | growth inhibition [5, 8] | growth inhibition ([5]; at 50.0 µM) | growth inhibition [6, 7] [%] | growth inhibition [6, 8] | growth inhibition ([6]; at 50.0 µM)
CC(=O)OCc1c2ccccc2c(C)c2c1cc(F)c1ccccc12 | 35 | 87% (active) | 98.2% (active) | 25 | 89% (active) | 98.8% (active) | 52 | 90% (active) | 98.1% (active) | 14 | 85% (active) | 98.2% (active) | 15 | 86% (active) | 98.5% (active) | 40 | 88% (active) | 98.2% (active)
COc1ccccc1OCC(COC(=O)Nc1ccc(C)cc1)OC(=O)Nc1ccc(C)cc1 (configuration not stated) | 2 | 2% | 88.4% (active) | -5 | -5% | 82.4% (active) | -18 | -18% | 85.2% (active) | -2 | -2% | 78.6% (active) | -1 | -1% | 85% (active) | -1 | -1% | 78.7% (active)
Cc1[nH]c2ccccc2c1/C=C1/CCCCCCC1=O | -1 | 45% | 93.8% (active) | -20 | 34% | 93.6% (active) | -11 | 66% | 96.5% (active) | 3 | 24% | 91.6% (active) | -2 | 41% | 93.5% (active) | -7 | 72% (active) | 97.3% (active)
CC(=O)N[C@H]1CCC2[C@@H]3CCC4=CC(=O)NCC[C@]4(C)C3CC[C@@]21C (some centres not stated) | 0 | 89% (active) | 56.5% | -2 | 92% (active) | 46.6% | -3 | 58% | 56.4% | -4 | 78% (active) | 69.5% | 6 | 88% (active) | 96.2% (active) | -2 | 85% (active) | 57.5%
